# This is a sample that favours compounds with a hit; in the whole collection about 5.3% have one here.
# VACV mCherry inh: inhibitors of vaccinia virus infection (mCherry reporter signal); Vaccinia virus mCherry reporter infection, fluorescence; Potency, µM (series often up to 36.5 µM), actives largely listed as inhibitors; actives 0.63% (n = 310,000); AID 720579; calls by dose curve; tested in A549 cells; further: nearly all actives have a fitted effect of over 35% in size
# Lassa entry inh: blocks Lassa virus binding to or entry into cells | Lassa virus pseudotype entry inhibition, cell reporter | Potency, µM (doses to about 37.9 µM), usual class: inhibitors | actives 1.2% (n = 300,000) | AID 540256; calls by dose curve; tested in HEK293 cells; further: nearly all actives have a fitted effect of over 50% in size
# HCV inh: blocks hepatitis C virus; Huh7.5.1 HCVcc-Cre infection, luciferase reporter, 44 h; Potency, µM (titrated, usually from 41.8 µM), usual class: inhibitors; actives 3.4% (n = 340,000); AID 651820; active means well fitted inhibition curve with a large enough effect; inconclusive means small, poorly fitted or top-dose-only effect, or another doubt; inactive means no such curve, though single readings can be large or run the other way
#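 Infectious HCVcc-Cre (~0.5 moi) was added to cells just after compound, with cells seeded 4 h earlier at 1,000 per well. Luciferase activity after 44 h culture reported infection; substrate was incubated 15 min at room temperature before reading.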
# Vaccinia Venus: vaccinia inhibition (Venus reporter); Vaccinia virus Venus reporter expression, fluorescence; Potency, µM (series often up to 36.5 µM), hits mostly inhibitors; AID 720580; actives 0.46% (n = 330,000); calls by dose curve; tested in A549 cells; further: nearly all actives have a fitted effect of over 30% in size
# MARV entry inh: inhibitors of Marburg virus binding or cell entry | Marburg virus pseudotyped entry inhibition, cell reporter | AID 540276 | actives 1.8% (n = 300,000) | Potency, µM (series often up to 37.8 µM), actives largely listed as inhibitors; calls by dose curve; tested in HEK293 cells
# FMDV inh: foot and mouth disease virus antiviral activity; FMDV antiviral cell-based qHTS; Potency, µM (top dose mostly 57.9 µM), actives largely listed as inhibitors; actives 1.2% (n = 410,000); AID 1159524; calls by dose curve; tested in HEK293T cells; further: read-out not given here; nearly all actives have a fitted effect of over 45% in size
# Numbers stand for hits; – = inactive; ? = inconclusive; · = no result shown; [ ] = remark or other dose.
SMILES,VACV mCherry inh,Lassa entry inh,HCV inh,Vaccinia Venus,MARV entry inh,FMDV inh
O=C(COC(=O)c1cc([N+](=O)[O-])ccc1N1CCOCC1)Nc1cccc(F)c1,·,·,13µM,·,·,40µM
CC(C)Cn1c(/C=C/c2ccccc2)nc2ccccc21,–,–,?,?,?,–
O=C(N/N=C/c1ccccc1F)c1cc2c(ccc3ccccc32)o1,·,·,–,·,·,–
CN1CCN(c2ccc(NC(=O)c3cc4ccccc4o3)cc2)CC1,·,·,?,·,·,–
COc1ccccc1N1CCN(C(=O)CSc2nc3ccccc3o2)CC1,·,–,–,·,?,–
Cc1cccn2c(Nc3ccccc3)c(-c3ccccn3)nc12,?,–,–,–,?,–
O=C(c1ccccc1)c1c2c(cc3sc4ccccc4[n+]13)-c1cccc3cccc-2c13,–,15µM,?,–,?,40µM
COC(=O)C1=C(C(=O)OC)C(C(=O)OC)C(C(=O)OC)C(C(=O)OC)(C(=O)OC)C(C(=O)OC)=C1C(=O)OC (centres undefined),?,?,?,?,?,40µM
Cc1ccc(C)c(Cn2nc(-c3ccccc3)ccc2=O)c1,?,–,32µM,–,?,–
Cc1ccc(N(Cc2ccccc2)C(=O)c2ccc(C)c(S(=O)(=O)N3CCOCC3)c2)cc1,·,·,32µM,·,·,–
C/C(=N\NC(=O)c1c(C)nc2ccccn12)c1ccccc1F,–,–,–,–,–,–
Cc1ccc2nc(-c3ccncc3)c(Nc3ccccc3C)n2c1,–,–,·,–,–,–
Cc1ccc(OCC(=O)NC(=S)Nc2ccccn2)c(Br)c1,–,?,–,–,?,16µM
C[C@]1(c2cnc(Nc3ccccc3)s2)CCC(=O)O1,·,·,·,·,–,·
Nc1ncnc2c1nc(Cl)n2[C@@H]1O[C@H](CO)[C@@H](O)[C@@H]1O,?,·,·,13µM,·,·
Cc1ccc(-n2nc(C)c(NC(=O)CCl)c2C)cc1C,?,11.2µM,3.55µM,?,?,–
O=C(C[n+]1cccc(Br)c1)c1cccc([N+](=O)[O-])c1,–,·,·,–,·,·
Cc1ccc2nc(-c3cccs3)c(Nc3c(C)cccc3C)n2c1,–,–,·,–,7.1µM,?
N=c1ccn(CC(=O)c2ccc(-c3ccccc3)cc2)cc1,?,?,0.891µM,?,?,?
Cc1ccc(S(=O)(=O)N2CCCCC2)cc1NC(=O)CSCC(=O)O,–,–,–,–,–,–
C/C(=N\Nc1nc2ccccc2[nH]1)c1ccc2c(c1)OCCO2,–,?,?,–,?,–
COc1cccc(CNC(=O)C2CCN(S(=O)(=O)c3ccc4c(c3)NC(=O)C(C)S4)CC2)c1 (centres undefined),–,–,?,–,–,–
O=C(COc1ccc(Br)cc1Cl)NC(=S)Nc1ccccn1,·,·,–,·,·,–
Cn1cc(CN2CCCC(CO)(Cc3ccccc3)C2)c2ccccc21 (centres undefined),–,?,?,–,1µM,?
COc1ccc(N2C(=O)/C(=C/c3ccc(C)o3)C(=O)NC2=S)cc1,·,·,–,·,·,?
SMILES,VACV mCherry inh,Lassa entry inh,HCV inh,Vaccinia Venus,MARV entry inh,FMDV inh
CCOCCCn1c(SCC(=O)Nc2cc(C)ccc2C)nc2c(oc3ccccc32)c1=O,–,·,·,–,–,–
Cc1ccc(N(Cc2ccccc2)C(=O)c2cc(S(=O)(=O)N3CCOCC3)ccc2Cl)cc1,–,?,?,–,?,–
C=CCn1cc(/C=N\NC(=O)c2cc3c(ccc4ccccc43)o2)c2ccccc21,·,–,10µM,–,–,–
Cc1ccn2c(Nc3ccccc3C)c(-c3ccccn3)nc2c1,7.9µM,?,4µM,?,?,?
O=C(N/N=C/c1cn(Cc2ccccc2)c2ccccc12)c1cccnc1,–,?,?,–,4.47µM,–
C/C(=N\NC(=O)c1c(C)nc2ccccn12)c1ccc(O)cc1O,?,–,6.3µM,?,–,–
COc1ccc(NC(=O)Nc2cccc(-c3cn4cccnc4n3)c2)cc1,–,–,·,–,?,–
CCCC(=O)N1CCN(c2ccc(NC(=O)c3cc4ccccc4o3)cc2)CC1,·,–,10µM,–,?,25µM
COCCNc1nc(SCC(=O)N2CCN(c3ccccc3OC)CC2)nc2ccccc12,·,–,10µM,·,?,?
NC1=NC[C@H](Cc2ccc(O)cc2)N1CCc1cc(C(F)(F)F)cc(C(F)(F)F)c1,–,·,–,–,·,–
CC1(C(=O)NC2CCCCC2)CCC(=O)N1CC(F)(F)F (centres undefined),–,·,·,–,·,–
CCN(CC)S(=O)(=O)c1cc(NC(=O)[C@@H](NC(N)=O)C(C)C)ccc1C,–,–,–,–,–,–
O=C(N/N=C/c1c(-c2ccccc2)[nH]c2ccccc12)c1cccnc1,·,·,10µM,·,·,–
Cc1c(C(=O)Nc2ccc(-c3nc4cc(Cl)ccc4o3)cc2)oc2ccccc12,–,–,·,–,·,–
C=CCNc1nc2cc(-c3ccccc3C)sc2c(=O)n1C,–,·,·,–,·,–
Cc1ccn2c(Nc3ccccc3)c(-c3ccccn3)nc2c1,2.2µM,5.8µM,8.9µM,–,?,–
NC1=NC[C@@H](CC2CCCCC2)N1CCc1cc(C(F)(F)F)cc(C(F)(F)F)c1,?,·,?,10µM,·,35.5µM
O=C(Cn1ncc(Cl)c(Cl)c1=O)N1CCN(S(=O)(=O)c2ccc3ccccc3c2)CC1,?,?,5.62µM,?,1.78µM,28.2µM
Cn1cc(Cl)nc1[C@@H](O)c1ccccc1,·,·,·,·,–,·
COc1ccc(Cn2c(/C=C/c3ccccc3)nc3ccccc32)cc1,·,–,–,·,?,–
Cc1c(OC(C)C(=O)NCC(O)c2ccccc2)ccc2c3c(c(=O)oc12)CCCC3 (centres undefined),·,·,25µM,·,·,–
O=c1c(-c2cccs2)nc2cnc(N3CCNCC3)nc2n1Cc1cccs1,·,·,·,·,·,–
CCCN(C(=O)c1cc2c(s1)-c1ccccc1SC2)c1ccccc1F,–,?,·,–,–,–
CC(CSc1nc2ccccc2s1)Cn1c(N2CCCC2)nc2c1c(=O)[nH]c(=O)n2C (centres undefined),–,–,?,–,8.9µM,–
Cc1ccc([C@H]2C(C#N)=C(N)Oc3cc(C)oc(=O)c32)o1,–,–,–,–,–,25µM
Cc1cc2c(cc1S(=O)(=O)CCC(=O)N1CCC(C)CC1)OCC(=O)N2,–,–,·,–,·,–
[N-]=[N+]=Nc1nc2c(N)ncnc2n1C1OC(CO)C(O)C1O (centres undefined),8.9µM,·,·,13µM,·,–
OC1(c2ccc3c(c2)CN(Cc2nccs2)CCO3)CCN(c2ccccc2F)CC1,–,·,·,–,·,–
CCOC(=O)C1(Cc2ccc(Cl)cc2)CCN(C(=O)c2sc(C)nc2C)CC1,·,·,11µM,·,·,32µM

# From PubChem BioAssay
